The source of these data is PubChem BioAssay AID995 (National Center for Advancing Translational Sciences (NCATS), 2007).

In all, about 72,000 compounds went through this assay and about 710 (0.99%) were called active. Another 7% or so got no clear call; they are omitted. This excerpt belongs to a sample that is enriched for actives. Values without a mark were called inactive. Calls follow the shape of the dose curve; as a rule, active = well fitted inhibition curve with a large enough effect; inconclusive = small, poorly fitted or top-dose-only effect; inactive = no such curve, though single readings can be large or run the other way.
% is scaled to controls: 0 for no effect and ±100 for the full control effect; potency is read from the fitted curve at half-maximal effect.

The nature of the experiment: qHTS Assay for Inhibitors of the ERK Signaling Pathway using a Homogeneous Screening Assay. Also: nearly all actives have a fitted effect of over 55% in size. Particulars: HEK293-V1b, vasopressin-stimulated pERK AlphaScreen; series mostly up to 57.5 µM; activity, negative = inhibition: at the top concentration. The gist of the method: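 HEK293 cells stably expressing V1b receptor, preincubated 30 min at 37 °C with compound, then stimulated 5 min with 25 nM vasopressin. Phospho-ERK by AlphaScreen SureFire after 5 h RT; normalized to DMSO and vasopressin; AC50 by Hill fit.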
For orientation: In qHTS, concentration-response curves come from the screen itself.
Turning to `CC1(C)OC2CC(=O)OC[C@@]23C1CC(=O)[C@]1(C)C3CC[C@@]2(C)C(c3ccoc3)OC(=O)C3O[C@@]321` (stereo partly specified), the Potency result is “inactive”.

On to `O=c1c(CCc2ccccc2)nc2cnc(N3CCNCC3)nc2n1Cc1cccs1`, for which the Potency result is “inactive”.

On to `CC1O[C@@H](Oc2c(-c3ccc(O)c(O)c3)oc3cc(O)cc(O)c3c2=O)C(O)C(O)C1O` (stereo partly specified), for which the “activity, negative = inhibition” value was -4.83%.

For the molecule `O=C(NCCCN1CCN(C2CCCCC2)CC1)Nc1ccccc1C(F)(F)F`, the “activity, negative = inhibition” value is -2.46%.

For the molecule `CC(C)[C@H]1CC[C@@H](C)C[C@H]1O`, the “activity, negative = inhibition” value is 18.6%.

With `O=C1OC(C(O)CO)C(O)=C1O` (stereo unspecified), the “activity, negative = inhibition” value was 2.19%.

`O=C(NCc1cccs1)c1ccc2c(c1)ncn2C1CCCC1`: the “activity, negative = inhibition” value was -13.8%.

For the molecule `N#CCC(=O)NC(=O)NCC1CC1`, the “activity, negative = inhibition” value is 12.1%.

For the molecule `O=C(c1csnn1)N1CCC2(CCN(Cc3nccs3)CC2)CC1`, the “activity, negative = inhibition” value was 10.9%.

With `COC(=O)[C@@H]1C[C@@]2(O)[C@H](O)[C@H](O)[C@H](O)C[C@H]2N1CC1CCCCC1`, the “activity, negative = inhibition” value is 15.9%.

Consider `FC(F)(F)c1ccccc1-c1cc(NCc2ccccc2)ncn1`, for which the “activity, negative = inhibition” value was -10.7%.

With `COC(=O)c1ccc(C23CC4(C2)[C@H](CN(Cc2cccnc2)[C@@H]4c2ccccc2)C3c2ccc(Cl)nc2)cc1` (stereo partly specified), the “activity, negative = inhibition” value was -2.78%.

With `CCNc1ncc2ncc(=O)n(Cc3cccc(OC)c3)c2n1`, the “activity, negative = inhibition” value was -28.5%.

As to `Cc1ccnc(SCCn2c(Br)nc3c2c(=O)[nH]c(=O)n3C)n1`, the “activity, negative = inhibition” value was -5.19%.

Turning to `CO[C@H]1COC(=O)[C@@H](OCc2ccccc2)/C=C\[C@H](C)[C@@H](OC)COC(=O)[C@H](OCc2ccccc2)/C=C\[C@@H]1C`, the activity, negative = inhibition is 30% [at 11.5 µM].

Consider `C[C@@H](N)[C@@H](C)Cc1ccccc1`, for which the activity, negative = inhibition is -2.1% [at 11.5 µM].

In the case of `COc1ccc(C2CC(=O)c3c(O)cc(OC4OC(COC5OC(C)C(O)C(O)C5O)C(O)C(O)C4O)cc3O2)cc1O` (stereo unspecified), the “activity, negative = inhibition” value was 25%.

`Cc1cc(C)cc(N)c1`: the “activity, negative = inhibition” value is 7.96%.

Regarding `Cc1c(S(=O)(=O)O)oc2c1C(=O)C(=O)c1c-2ccc2c1CCCC2(C)C`, the “activity, negative = inhibition” value is -6.22%.

In the case of `Cc1nc2ccccc2c(=O)n1CCCn1ccnc1`, the Potency entry was “inactive”.

As for `O=C(c1cnccn1)N1CCC2(CCCN(Cc3ccccc3)C2)CC1`, the “activity, negative = inhibition” value was -10.5%.

Take `CC(C)CO/N=C1/C[C@@H](O)[C@@H](O)[C@@H]2[C@@H]3C(=O)N(C[C@@H]4CCCO4)C(=O)[C@H]3CC[C@@H]12`: the activity, negative = inhibition was 8.6% [at 11.5 µM].

Turning to `CC1=C(C(=O)OCc2ccccc2)C(c2ccc(C(F)(F)F)cc2)NC(=O)N1CCCCCC(=O)O` (stereo unspecified), the “activity, negative = inhibition” value was 16.5%.

For `O=C(O)c1ccc(C(=O)c2ccccc2C(=O)O)cc1C(=O)O`, the activity, negative = inhibition is 14.2% [at 11.5 µM].

Take `CCCn1c(-c2ccc(F)cc2)nc2c(NCC3CCCN3CC)nc(C)nc21` (stereo unspecified): the “activity, negative = inhibition” value was -24.4%.

In the case of `CC(C)=CCC/C(C)=C/CO/N=C1/C[C@@H](O)[C@@H](O)[C@@H]2[C@@H]3C(=O)N(C(C)(C)C)C(=O)[C@H]3CC[C@H]12`, the activity, negative = inhibition was 7.53% [at 11.5 µM].

Regarding `COc1ccccc1N1CCN(CCN2C(=O)c3ccccc3C(C)(C)C2=O)CC1`, the “activity, negative = inhibition” value is -25.3%.

`O=C(CSc1n[nH]c(-c2cccnc2)n1)Nc1ccnc2ccccc12`: the Potency was 20 µM (active).

On to `O=C(CSc1nnc(-c2cnccn2)n1Cc1ccco1)c1ccc(Cl)c(Cl)c1`, for which the “activity, negative = inhibition” value was -26.5%.

`CN1CC(=O)N=C1N`: the “activity, negative = inhibition” value is 8.99%.

Consider `COc1ncc2nc(-c3ccc(Cl)cc3)c(=O)n(C)c2n1`, for which the “activity, negative = inhibition” value was -0.77%.

Consider `c1nc(COc2nsnc2N2CCOCC2)cs1`, for which the “activity, negative = inhibition” value was -25.1%.

As to `C/C=C(/C)C(=O)OC1Cc2c(ccc3ccc(=O)oc23)OC1(C)C` (stereo unspecified), the “activity, negative = inhibition” value is 4.83%.

As for `COc1ccccc1OCCNCC(O)COc1cccc2[nH]c3ccccc3c12` (stereo unspecified), the “activity, negative = inhibition” value is -2.44%.

For `Cc1nc2cnc(N3CCNCC3)nc2n(CCc2ccccc2)c1=O`, the “activity, negative = inhibition” value was -26.2%.

With `COC(=O)[C@H]1C[C@@H]1[C@H](NC(=O)Oc1ccc(F)cc1)c1ccccc1`, the “activity, negative = inhibition” value is -2.42%.

`COC(=O)[C@@H]1C[C@@]2(O)[C@@H](O)[C@@H](O)[C@@H](O)C[C@H]2N1Cc1ccc(C)s1`: the “activity, negative = inhibition” value was -22.8%.

With `O=C(O)COc1nsnc1N1CCOCC1`, the “activity, negative = inhibition” value was -7.11%.

Regarding `O=C(O)c1c(Br)c(Br)c(Br)c(Br)c1C1c2ccc(O)cc2Oc2cc(O)ccc21`, the activity, negative = inhibition was -24.2% [at 11.5 µM].

For `CC1(C)OC2CO[C@]3(COS(N)(=O)=O)OC(C)(C)OC3C2O1` (stereo partly specified), the “activity, negative = inhibition” value is 4.56%.

Turning to `COC(=O)[C@@H]1C[C@@]2(O)[C@H](O)[C@H](O)[C@H](O)C[C@H]2N1Cc1ccc(C)s1`, the “activity, negative = inhibition” value is 19.5%.

In the case of `N#Cc1cccc(-c2ccc3ncnc(NCc4cccs4)c3c2)c1`, the “activity, negative = inhibition” value was -25.3%.

For the molecule `Cc1cc(/C=N/n2cnnc2)c(C)n1-c1ccc2ncccc2c1`, the Potency was 15.8 µM (active).

As for `Cn1c(N)c(C(=O)COC(=O)c2cc(C(F)(F)F)nc3c(C(F)(F)F)cccc23)c(=O)n(C)c1=O`, the “activity, negative = inhibition” value was -13.9%.

Regarding `O=C(c1cc(C(F)(F)F)cc(C(F)(F)F)c1)N1CCC[C@@]2(CCN(c3ccccn3)C2)C1`, the “activity, negative = inhibition” value is -25.8%.

Regarding `COC(=O)[C@@]1(Cc2ccc(OC)cc2)[C@H]2c3cc(C(=O)N4CCCC4)n(Cc4ccc(OC(F)(F)F)cc4)c3C[C@H]2CN1C(=O)c1ccccc1`, the “activity, negative = inhibition” value is 3.07%.
